From PubChem BioAssay
“And” between values parts separate entries of the source, which are not always exact repeats. Identical values can stand only once. The source made the active and inactive calls. How the calls were made is not given here.

Experiment: inhibition of Brca1/Bard1 split-luciferase complementation, confirmation, counter-screen for Mdm2/MdmX interaction inhibitor project, luminescence, single concentration (AID 504668)
Settings: Brca1/Bard1 bimolecular luciferase complementation counterscreen, at 8 µM, active compounds read high

| Structure (SMILES) | inhibition |
| --- | --- |
| COc1ccc2nc(NC(=O)/C=C/c3ccc4c(c3)OCO4)sc2c1 | 35.2% (active) |
| O=C(Nc1c2ccccc2nc2ccccc12)C(Cl)(Cl)Cl | 33.7% (active) |
| O=C(Nc1nc(-c2ccccn2)cs1)c1cccc(-n2cnnn2)c1 | 26.2% (active) |
| C#CCOCCOCCOCCNc1nc(N2CCN(C(=O)CCCCCCCCCCNC(=O)[C@H](CO)n3cc(CCCSC)nn3)CC2)nc(N2CCN(C(=O)CCCCCCCCCCNC(=O)[C@H](CCCCN)n3cc(C[C@@H](C)CC)nn3)CC2)n1 | 26.6% (active) |
| O=C1[C@H]2[C@@H](c3ccc(F)cc3)N3C(=O)N(c4ccc(Br)cc4)C(=O)[C@@]3(Cc3ccccc3)[C@H]2C(=O)N1C1CCCCC1 | 26.6% (active) |
| CCN(CC)Cc1c(O)ccc2c1O/C(=C\C=C\c1ccccc1)C2=O | 25.3% (active) |
| C=CCN=C1NN=C(c2cc(C)n(CCOC)c2C)CS1 | 31% (active) |
| Cc1oc2c(Cl)c(Cl)c(O)c(CN(C)C)c2c1C(=O)c1ccc(Cl)cc1 | 26.8% (active) |
| O=C(Nc1ccc(F)c(Cl)c1)Nc1csc2ccccc12 | 35% (active) |
| O=[N+]([O-])c1ccc2ncnc(Nc3ccc4c(c3)OCCO4)c2c1 | 29.6% (active) |
| Cc1nc(NC(=O)/C=C/c2ccccc2)n[nH]1 | 32.9% (active) |
| O=C(CCCl)Nc1nc2c(s1)CCc1ccccc1-2 | 24.6% (active) |
| CC(C)[C@H](NC(=O)c1ccccc1Cl)C(=O)Nc1nc(-c2ccccn2)cs1 | 35.6% (active) |
| CCCOCc1ccc(O)c2ncccc12 | 27.6% (active) |
| O=C(Nc1cc(Cl)ccc1O)c1snnc1-c1ccccc1 | 23% (active) |
| O=C(NNC(=O)c1ccccc1OCc1ccc(F)cc1)c1ccccc1O | 31.1% (active) |
| Cc1ccc(NC(=O)Cn2nnc(C(=O)NCCc3ccccc3)c2N)cc1Cl | 29.3% (active) |
| O=C(NNc1c2ccccc2nc2ccccc12)C(O)c1ccccc1 (centres undefined) | 34.4% (active) |
| Cc1cccc(NC(=O)Nc2cccc(Oc3c(F)c(F)c(F)c(F)c3F)c2)c1 | 32.5% (active) |
| CN1C2CCC1/C(=C\c1ccccc1F)C(=O)/C2=C/c1ccccc1F | 35.1% (active) |

| Structure (SMILES) | inhibition |
| --- | --- |
| O=C(CN1CCCc2ccccc21)N/N=C/c1c(O)ccc2ccccc12 | 30.3% (active) |
| CCOc1ccc(C(=O)N/N=C(\c2ccccc2)c2ccccn2)cc1 | 30.1% (active) |
| Cc1cc(Nc2cccc([N+](=O)[O-])c2)n2c(nc3ccccc32)c1C#N | 30.7% (active) |
| Cc1nc(SCC(=O)Nc2ccc(S(=O)(=O)N3CCOCC3)cc2)c2c(C)c(C)sc2n1 | 28.6% (active) |
| Oc1ccccc1/C=N/Nc1nccnc1Cl | 30.8% (active) |
| COc1ccc(Cl)cc1NC(=O)c1nnn(CC(=O)Nc2ccc(OC)c(OC)c2)c1N | 31.7% (active) |
| CC(=O)c1c(C)[nH]c(C(=O)N2CCN(c3cc(Cl)ccc3C)CC2)c1C | 34% (active) |
| O=C(NC(CSCc1ccccc1)C(=O)N/N=C/c1ccc(O)cc1O)c1ccc([N+](=O)[O-])cc1 (centres undefined) | 34.3% (active) |
| Cc1ccc(NC(=O)c2ccccc2NS(=O)(=O)c2ccc(Cl)s2)cc1 | 28.9% (active) |
| CCCC(O)(CCC)C(=O)NN(C(=O)CCl)c1cccc(C)c1 | 23.7% (active) |
| CC1(C)Cc2c(sc(NC(=O)c3ccc(C(=O)c4ccccc4)cc3)c2C(N)=O)C(C)(C)N1 | 34.2% (active) |
| Nc1ccc(C(=O)OCc2nc3cc4ccccc4cc3[nH]2)cc1 | 34.5% (active) |
| O=C(CCCN1C(=O)/C(=C\c2cccc(Br)c2)SC1=S)Nc1cccnc1 | 24.4% (active) |
| CCc1ccc(S(=O)(=O)/N=C2\C=C(Nc3ccc(C(=O)O)cc3)C(=O)c3ccccc32)cc1 | 33.2% (active) |
| Cn1c(C(=O)NCc2ccccc2)cc2oc3ccccc3c21 | 32.1% (active) |
| CCCCN(Cc1ccco1)C(=O)c1cc2c(=O)[nH]c3ccc(C)cc3c2s1 | 23.8% (active) |
| Cc1ccc(-n2c(-c3ccccc3)c[n+]3c2CCc2ccccc2-3)c(C)c1 | 26.4% (active) |
| C1CCC(C(CC2CCCCN2)C2CCCCC2)CC1 (centres undefined) | 35.2% (active) and 23.8% (active) |
| C=C(C(=O)Oc1ccccc1C(C)(C)C)c1ccccc1 | 34% (active) |
